# In the supplement of paper PMC11624193, “Coupling cellular drug-target engagement to downstream pharmacology with CeTEAM” (Nature Communications, 2024):
# Where a name gives a salt, the structure may show the parent alone. ± gives the standard deviation of the averaged measurements.
# Target: PARP1 L713F-nLuc biosensor (HCT116) (UniProt P09874)
# Test: PARP1 L713F-nLuc/akaLuc ratio relative to DMSO control (biosensor stabilization) (fold change); higher = more PARP1 biosensor stabilization (target engagement / stabilizer), active = hit call of the paper
# Conditions: stock concentration (mM; final µM = stock mM x 1): 10; 24 h;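 active = log2 fold change beyond 2 SD from the library mean after excluding viability outliers; inactive = within 2 SD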
# Chain of PARP1 L713F-nLuc biosensor (HCT116) (P09874 whole entry L713F, looked up): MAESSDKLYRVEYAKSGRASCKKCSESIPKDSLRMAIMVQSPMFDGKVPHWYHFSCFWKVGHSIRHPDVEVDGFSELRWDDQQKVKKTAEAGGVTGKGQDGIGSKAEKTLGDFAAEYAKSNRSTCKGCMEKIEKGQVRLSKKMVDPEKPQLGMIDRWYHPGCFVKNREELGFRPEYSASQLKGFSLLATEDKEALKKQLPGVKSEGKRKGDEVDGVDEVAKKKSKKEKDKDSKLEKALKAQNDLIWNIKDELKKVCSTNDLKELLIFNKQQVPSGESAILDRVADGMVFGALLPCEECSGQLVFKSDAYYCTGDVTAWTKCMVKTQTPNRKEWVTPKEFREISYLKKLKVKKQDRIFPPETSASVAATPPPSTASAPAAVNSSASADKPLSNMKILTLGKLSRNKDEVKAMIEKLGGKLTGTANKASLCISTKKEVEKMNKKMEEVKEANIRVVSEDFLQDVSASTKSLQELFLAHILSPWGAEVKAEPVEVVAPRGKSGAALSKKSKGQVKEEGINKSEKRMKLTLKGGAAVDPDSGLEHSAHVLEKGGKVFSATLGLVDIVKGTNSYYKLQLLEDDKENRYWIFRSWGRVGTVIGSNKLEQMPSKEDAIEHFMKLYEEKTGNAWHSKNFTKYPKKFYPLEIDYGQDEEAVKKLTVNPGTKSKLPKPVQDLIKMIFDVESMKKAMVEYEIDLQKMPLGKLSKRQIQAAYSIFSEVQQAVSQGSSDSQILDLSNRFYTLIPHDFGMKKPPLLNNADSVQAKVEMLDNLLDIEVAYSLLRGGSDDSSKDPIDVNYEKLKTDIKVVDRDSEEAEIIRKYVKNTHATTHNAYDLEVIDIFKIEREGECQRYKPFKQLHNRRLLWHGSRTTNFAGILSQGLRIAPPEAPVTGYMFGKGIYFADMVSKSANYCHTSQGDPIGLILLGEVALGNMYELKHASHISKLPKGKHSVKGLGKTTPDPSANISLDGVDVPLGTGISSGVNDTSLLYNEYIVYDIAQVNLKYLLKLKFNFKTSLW
row,Structure (SMILES),PARP1 L713F-nLuc/akaLuc ratio
1,COc1cc(N2CCN(C)CC2)ccc1Nc1nccc(-c2cn(C)c3cnccc23)n1,0.923 (inactive)
2,O=C(O)c1c[nH]c2cc(Cl)c(-c3ccc(C4(O)CCC4)cc3)cc12,0.446 (inactive)
3,CC(=O)Nc1cc(Oc2ccc3c(nc(Nc4ccc(F)cc4F)n3C)c2C)ccn1,0.89 (inactive)
4,O=C(Nc1cccc(Cl)c1)Nc1ncc(CCNc2ncnc3ccsc23)s1 [SNS-314 (mesylate)],1.11 (inactive)
5,CCN(CC)C(=O)c1ccc(Nc2nc(OCC3CCCCC3)c3[nH]cnc3n2)cc1,0.71 (inactive)
6,Cn1nnc2c(C(N)=O)ncn2c1=O [Temozolomide],0.833 (inactive)
7,Cc1cc(Nc2cc(N3CCN(C)CC3)nc(Sc3ccc(NC(=O)C4CC4)cc3)n2)n[nH]1 [Tozasertib],0.774 (inactive)
8,Cn1ncc(Cl)c1-c1cc(C(=O)N[C@H](CN)Cc2ccc(F)c(F)c2)oc1Cl,0.603 (inactive)
9,CC(CCc1ccccn1)(CCc1ccccn1)C(=O)c1ccccc1,1.27 (inactive)
10,CC1=C(C)C(=O)C(C(C)(C)CC(=O)N(CCCCSC[C@H]2O[C@@H](n3cnc4c(N)ncnc43)[C@H](O)[C@@H]2O)Cc2cccc(-c3ccc(Cl)cc3)c2)=C(C)C1=O,0.784 (inactive)
11,O=c1ccc2ccc(O)c(O)c2o1 [Daphnetin],1.38 (inactive)
12,O=c1[nH]c(=O)n([C@H]2C[C@H](O)[C@@H](CO)O2)cc1C(F)(F)F [Trifluridine],0.548 (inactive)
13,O=C(O)c1ccc(Nc2ncc3c(n2)-c2ccc(Cl)cc2C(c2c(F)cccc2F)=NC3)cc1,1.87 (inactive)
14,O=C(NOC[C@H](O)CO)c1ccc(F)c(F)c1Nc1ccc(I)cc1F,0.6 (inactive)
15,CO[C@H]1CNC[C@@H](OCC2CCC(F)(F)CC2)[C@@H]1Nc1ncc(-c2cncc(C)c2)c2cc(C)c(=O)[nH]c12,1.63 (inactive)
16,CNCc1ccc(-c2cc3cc(F)cc(C(N)=O)c3o2)cc1 [Mefuparib (hydrochloride)],10.5 (active)
17,COC(=O)c1ccc2c(c1)NC(=O)/C2=C(\Nc1ccc(N(C)C(=O)CN2CCN(C)CC2)cc1)c1ccccc1 [Nintedanib (BIBF 1120)],0.6 (inactive)

row,Structure (SMILES),PARP1 L713F-nLuc/akaLuc ratio
1,COc1cc(OC)c2c(=O)[nH]c(-c3cc(C)c(OCCO)c(C)c3)nc2c1 [Apabetalone],1.28 (inactive)
2,CC(C)(C)c1nc2c3cc[nH]c(=O)c3c3cc(F)ccc3c2[nH]1 [Pyridone 6],0.692 (inactive)
3,O=C(Nc1ccc(Cl)cc1)c1cc2ccccc2cc1O [Naphthol AS-E],1.09 (inactive)
4,COc1ccc2[nH]cc(/C=C3\C(=O)Nc4ccc(NC(=O)CCN5CCCCC5)cc43)c2c1,0.931 (inactive)
5,CC(=O)O[C@H]1C(=O)[C@@]2(C)[C@H]([C@H](OC(=O)c3ccccc3)[C@]3(O)C[C@H](OC(=O)[C@H](O)[C@@H](NC(=O)c4ccccc4)c4ccccc4)C(C)=C1C3(C)C)[C@]1(OC(C)=O)CO[C@@H]1C[C@@H]2O [Paclitaxel],2.97 (active)
6,"O=c1ccoc2cc(O)cc(O)c12 [5,7-Dihydroxychromone]",1.02 (inactive)
7,CN(C)CCCn1cc(C2=C(c3c[nH]c4ccccc34)C(=O)NC2=O)c2ccccc21 [Bisindolylmaleimide I],26.8 (active)
8,Cc1cc(-c2ccccc2)cc(C(=O)NNS(=O)(=O)c2cccc(O)c2)c1F,1.16 (inactive)
9,Nc1nc(NC2CC2)cc(-c2cccc(Cl)c2Cl)n1,1.94 (inactive)
10,Cc1cc(C)cc(Oc2ccc(CNC(=O)[C@H](C)N)cc2C)c1,1.24 (inactive)
11,Cc1cc(Cl)ccc1OCCCC(=O)NO [Droxinostat],2.78 (active)
12,CCCCCCCCCCCCC/C=C/[C@@H](O)[C@H](CO)NC(=O)CCCCCCC [C8-Ceramide],0.658 (inactive)
13,NC(=O)N1CCC(CC(=O)N2CCC([C@H]3c4ncc(Br)cc4CCc4cc(Cl)cc(Br)c43)CC2)CC1 [Lonafarnib],1.59 (inactive)
14,Cn1c(Nc2ccc(C(F)(F)F)cc2)nc2cc(Oc3ccnc(-c4ncc(C(F)(F)F)[nH]4)c3)ccc21,0.546 (inactive)
15,COc1cc2ncnc(Nc3ccc(O)cc3)c2cc1OC,0.842 (inactive)
16,Cc1cc(-c2nc(-c3ccc(OC(F)(F)F)cc3)no2)nn1Cc1ccnc(N2CCN(C3CC3)CC2)c1,0.46 ± 0.17
